# Measured values as given in PubChem BioAssay AID1159580 (chemical genetic matrix, 2015).
# The campaign covered roughly 5,500 compounds. About 2,000 (36%) were called active. Roughly 18% stayed inconclusive and do not appear here. The list shows a part of the results. A number with no mark means an inactive call. No stated cut-off is given here; in the data, active means normalized growth mostly below about 0.91 (no sharp cut-off); inconclusive means no clear call, values can overlap the other calls; inactive means mostly above about 0.92.
# Assay: chemical genetic growth profiling, strain panel (AID 1159580);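 further: tested at 20 µM; growth read once vehicle control cultures reached saturation at 30 °C; 1 = growth at the plate median or of vehicle wells; lower values mean less growth of the strain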
# Conditions: growth OD
smiles,measurement,setting,value
Cc1cccc(CN2CCN(C(c3ccccc3)c3ccc(Cl)cc3)CC2)c1 (stereo not drawn),normalized growth,"S. cerevisiae deletion strains, locus YJR075W, strain HOC1, hits give low values",0.794 (active)
same,normalized growth,"S. cerevisiae deletion strains, locus YKL009W, strain mrt4, hits give low values",0.971
same,normalized growth,"S. cerevisiae deletion strains, locus YKL068W, hits give low values",0.992
same,normalized growth,"S. cerevisiae deletion strains, locus YKL085W, strain MDH1 (second series), hits give low values",0.978
same,normalized growth,"S. cerevisiae deletion strains, locus YKL085W, strain MDH1, hits give low values",0.978
same,normalized growth,"S. cerevisiae deletion strains, locus YKL160W, strain elf1, hits give low values",0.75 (active)
same,normalized growth,"S. cerevisiae deletion strains, locus YKR001C, strain vps1, hits give low values",0.47 (active)
same,normalized growth,"S. cerevisiae deletion strains, locus YKR026C, strain gcn3, hits give low values",0.969
same,normalized growth,"S. cerevisiae deletion strains, locus YKR091W, strain srl3, hits give low values",0.964
same,normalized growth,"S. cerevisiae deletion strains, locus YLL001W, strain dnm1, hits give low values",0.81 (active)
same,normalized growth,"S. cerevisiae deletion strains, locus YLL026W, hits give low values",0.8 (active)
same,normalized growth,"S. cerevisiae deletion strains, locus YLL041C, strain sdh2, hits give low values",0.926 (active)
same,normalized growth,"S. cerevisiae deletion strains, locus YLR027C, strain aat2, hits give low values",0.744 (active)
same,normalized growth,"S. cerevisiae deletion strains, locus YLR039C, strain RIC1, hits give low values",1.31
same,normalized growth,"S. cerevisiae deletion strains, locus YLR058C, strain SHM2, hits give low values",0.766 (active)
same,normalized growth,"S. cerevisiae deletion strains, locus YLR102C, strain apc9, hits give low values",0.99
same,normalized growth,"S. cerevisiae deletion strains, locus YLR113W, strain HOG1, hits give low values",0.912
same,normalized growth,"S. cerevisiae deletion strains, locus YLR221C, strain rsa3, hits give low values",0.601 (active)
same,normalized growth,"S. cerevisiae deletion strains, locus YLR258W, strain gsy2, hits give low values",0.721 (active)
same,normalized growth,"S. cerevisiae deletion strains, locus YLR262C, strain YPT6 (second series), hits give low values",0.905
same,normalized growth,"S. cerevisiae deletion strains, locus YLR262C, strain YPT6, hits give low values",1.06
same,normalized growth,"S. cerevisiae deletion strains, locus YLR268W, strain sec22, hits give low values",0.895
same,normalized growth,"S. cerevisiae deletion strains, locus YLR320W, strain mms22, hits give low values",0.713 (active)
same,normalized growth,"S. cerevisiae deletion strains, locus YLR330W, strain CHS5, hits give low values",0.743 (active)
same,normalized growth,"S. cerevisiae deletion strains, locus YLR342W, strain FKS1 (second series), hits give low values",0.791
same,normalized growth,"S. cerevisiae deletion strains, locus YLR342W, strain FKS1, hits give low values",0.929
same,normalized growth,"S. cerevisiae deletion strains, locus YLR357W, strain rsc2, hits give low values",0.908
same,normalized growth,"S. cerevisiae deletion strains, locus YLR370C, strain arc18, hits give low values",0.853 (active)
same,normalized growth,"S. cerevisiae deletion strains, locus YLR371W, strain rom2, hits give low values",0.964
same,normalized growth,"S. cerevisiae deletion strains, locus YLR384C, strain iki3, hits give low values",0.992
same,normalized growth,"S. cerevisiae deletion strains, locus YLR418C, strain cdc73, hits give low values",0.365 (active)
same,normalized growth,"S. cerevisiae deletion strains, locus YML016C, strain PPZ1, hits give low values",0.887 (active)
same,normalized growth,"S. cerevisiae deletion strains, locus YML032C, strain rad52, hits give low values",0.831 (active)
same,normalized growth,"S. cerevisiae deletion strains, locus YML120C, strain ndi1, hits give low values",0.616 (active)
same,normalized growth,"S. cerevisiae deletion strains, locus YML124C, strain tub3, hits give low values",0.977
same,normalized growth,"S. cerevisiae deletion strains, locus YMR058W, strain fet3, hits give low values",0.873 (active)
same,normalized growth,"S. cerevisiae deletion strains, locus YMR078C, strain ctf18, hits give low values",0.986
same,normalized growth,"S. cerevisiae deletion strains, locus YMR125W, strain sto1, hits give low values",0.854 (active)
same,normalized growth,"S. cerevisiae deletion strains, locus YMR129W, hits give low values",0.876 (active)
same,normalized growth,"S. cerevisiae deletion strains, locus YMR205C, strain PFK2, hits give low values",0.802 (active)
same,normalized growth,"S. cerevisiae deletion strains, locus YMR223W, strain ubp8, hits give low values",0.809 (active)
same,normalized growth,"S. cerevisiae deletion strains, locus YMR231W, strain pep5, hits give low values",0.526 (active)
same,normalized growth,"S. cerevisiae deletion strains, locus YMR263W, strain SAP30, hits give low values",0.754 (active)
same,normalized growth,"S. cerevisiae deletion strains, locus YMR307W, strain GAS1, hits give low values",0.611
same,normalized growth,"S. cerevisiae deletion strains, locus YNL067W, strain RPL9B, hits give low values",0.789 (active)
same,normalized growth,"S. cerevisiae deletion strains, locus YNL071W, strain lat1, hits give low values",0.801 (active)
same,normalized growth,"S. cerevisiae deletion strains, locus YNL183C, strain NPR1, hits give low values",0.947
same,normalized growth,"S. cerevisiae deletion strains, locus YNL209W, strain ssb2, hits give low values",0.54 (active)
same,normalized growth,"S. cerevisiae deletion strains, locus YNL233W, strain BNI4, hits give low values",0.692 (active)
same,normalized growth,"S. cerevisiae deletion strains, locus YNL248C, strain rpa49, hits give low values",0.806 (active)
same,normalized growth,"S. cerevisiae deletion strains, locus YNL250W, strain rad50, hits give low values",0.983
same,normalized growth,"S. cerevisiae deletion strains, locus YNL271C, strain bni1, hits give low values",0.988
same,normalized growth,"S. cerevisiae deletion strains, locus YNL298W, strain CLA4, hits give low values",0.988
same,normalized growth,"S. cerevisiae deletion strains, locus YNL307C, strain MCK1, hits give low values",0.96
same,normalized growth,"S. cerevisiae deletion strains, locus YNL322C, strain KRE1 (second series), hits give low values",0.685 (active)
same,normalized growth,"S. cerevisiae deletion strains, locus YNL322C, strain KRE1, hits give low values",0.972
same,normalized growth,"S. cerevisiae deletion strains, locus YNR049C, strain mso1, hits give low values",0.983
same,normalized growth,"S. cerevisiae deletion strains, locus YNR052C, strain pop2, hits give low values",0.724 (active)
same,normalized growth,"S. cerevisiae deletion strains, locus YOL012C, strain htz1",0.942
same,normalized growth,"S. cerevisiae deletion strains, locus YOL147C, strain pex11, hits give low values",0.913 (active)
same,normalized growth,"S. cerevisiae deletion strains, locus YOR001W, strain rrp6, hits give low values",0.802 (active)
same,normalized growth,"S. cerevisiae deletion strains, locus YOR061W, strain CKA2, hits give low values",0.916
same,normalized growth,"S. cerevisiae deletion strains, locus YOR069W, strain VPS5, hits give low values",0.955
same,normalized growth,"S. cerevisiae deletion strains, locus YOR070C, strain gyp1, hits give low values",0.735 (active)
same,normalized growth,"S. cerevisiae deletion strains, locus YOR080W, strain dia2, hits give low values",0.937
same,normalized growth,"S. cerevisiae deletion strains, locus YOR083W, strain WHI5, hits give low values",0.689 (active)
same,normalized growth,"S. cerevisiae deletion strains, locus YOR106W, strain vam3, hits give low values",0.549 (active)
same,normalized growth,"S. cerevisiae deletion strains, locus YOR136W, strain idh2, hits give low values",0.937
same,normalized growth,"S. cerevisiae deletion strains, locus YOR144C, strain elg1, hits give low values",0.973
same,normalized growth,"S. cerevisiae deletion strains, locus YOR184W, strain ser1, hits give low values",0.833 (active)
same,normalized growth,"S. cerevisiae deletion strains, locus YOR231W, strain MKK1, hits give low values",0.887
same,normalized growth,"S. cerevisiae deletion strains, locus YOR265W, strain rbl2, hits give low values",0.774 (active)
same,normalized growth,"S. cerevisiae deletion strains, locus YOR270C, strain vph1, hits give low values",0.524 (active)
same,normalized growth,"S. cerevisiae deletion strains, locus YOR290C, strain snf2, hits give low values",0.764 (active)
same,normalized growth,"S. cerevisiae deletion strains, locus YOR316C, strain cot1, hits give low values",0.98
same,normalized growth,"S. cerevisiae deletion strains, locus YPL051W, strain arl3, hits give low values",0.496 (active)
same,normalized growth,"S. cerevisiae deletion strains, locus YPL055C, strain LGE1, hits give low values",0.439 (active)
same,normalized growth,"S. cerevisiae deletion strains, locus YPL078C, strain atp4, hits give low values",0.887 (active)
same,normalized growth,"S. cerevisiae deletion strains, locus YPL106C, strain sse1, hits give low values",0.828 (active)
same,normalized growth,"S. cerevisiae deletion strains, locus YPL240C, strain hsp82, hits give low values",0.808 (active)
same,normalized growth,"S. cerevisiae deletion strains, locus YPL241C, strain CIN2, hits give low values",0.956
same,normalized growth,"S. cerevisiae deletion strains, locus YPL256C, strain CLN2, hits give low values",0.94
same,normalized growth,"S. cerevisiae deletion strains, locus YPR119W, strain clb2, hits give low values",0.996
same,normalized growth,"S. cerevisiae deletion strains, locus YPR141C, strain kar3, hits give low values",0.989
same,normalized growth,"S. cerevisiae deletion strains, locus YPR163C, strain tif3, hits give low values",0.721 (active)
same,normalized growth,"S. cerevisiae deletion strains, locus YPR167C, strain met16, hits give low values",0.884 (active)
same,normalized growth,"S. cerevisiae deletion strains, strain wtn01, hits give low values",0.761 (active)
same,normalized growth,"S. cerevisiae strains, strain wild type, hits give low values",0.812 (active)
